# This is a sample that favours compounds with a hit; in the whole collection about 5.4% have one here.
# HSF1 inhib: HSF1 inhibition; activity change, negative = inhibition, % at 7.5 µM (by protocol); hit rate 0.77% among 300,000; NIH3T3-HGL HSE-luciferase, MG132-induced, luminescence 8 h; stronger effect = lower value;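 active = more than half of replicate wells show activity change below -50%, luminescence cut by over half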;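 also: luciferase reports HSF-1 transcriptional activity via heat shock element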
# HSF1 activator: increases HSF-1 driven luciferase reporter signal; hit rate 1.7% among 300,000; activation, % at 9 µM; NIH3T3-HGL HSF-1 luciferase reporter, MG132, 8 h; 100% = twice DMSO control signal;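 active = mean replicate activation of at least 50% with a set share of replicates each reaching 50%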
# GAA850 FXN act: activators of GAA850 frataxin (FXN) promoter; AID 540364; HEK293 lucGAA850 FXN promoter luciferase reporter, 24 h; percent of 10 µM SAHA response; activation, % at 6 µM; hit rate 0.56% among 360,000;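 active = activation above the average of all compounds screened plus 3 SD, cutoff fixed separately per campaign, cut at about 7.5% in these data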
# AHR activator: human AHR activation; P35869; AHR-responsive luciferase reporter cells, luminescence; activation, % at 5 µM; hit rate 2.5% among 320,000; in the data active = activation above about 47%
# DAX1 inh: NR0B1 (DAX1) inhibition; P51843; HEK293 Gal4-DAX1 luciferase reporter, luminescence; inhibition, % at 6.75 µM; hit rate 0.99% among 340,000; AID 504766;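 active = inhibition above the mean over all tested compounds plus 3 SD, cut at about 4.2% in these data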;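 also: inhibition shows as a rise in luminescence from relieved DAX1 repression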
# Target sequence (P51843 207-470 limits assumed): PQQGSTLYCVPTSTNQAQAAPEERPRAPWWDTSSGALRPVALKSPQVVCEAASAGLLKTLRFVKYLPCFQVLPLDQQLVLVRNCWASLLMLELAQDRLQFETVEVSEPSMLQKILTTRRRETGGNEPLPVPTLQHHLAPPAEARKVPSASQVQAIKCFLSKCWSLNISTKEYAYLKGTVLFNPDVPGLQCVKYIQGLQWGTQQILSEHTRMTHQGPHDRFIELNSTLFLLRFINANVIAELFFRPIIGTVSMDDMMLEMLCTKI
# Numbers stand for hits; – = inactive; ? = inconclusive; · = not tested or not shown.
SMILES,HSF1 inhib,HSF1 activator,GAA850 FXN act,AHR activator,DAX1 inh
CC(=NNC(=S)Nc1ccccc1)c1ccccn1,·,·,–,·,–
Cc1nc2c(ncn2-c2ccccc2)c(=O)n1NC(=O)CN1CCCCC1,–,–,–,–,4.5
O=C(NCc1ccco1)c1ccc(Cl)c(S(=O)(=O)N2CCCC2)c1,·,·,–,–,–
O=C(/C=C/c1ccc(OCCCF)cc1)N1CCN(Cc2ccccc2)CC1,–,61,–,–,–
CC(NC(=O)CCN1C(=O)c2ccccc2C1=O)c1ccc2c(c1)CCCC2 (stereo not given),–,–,–,–,–
Cc1c(C(=O)NCc2cccnc2)sc2nc(-c3ccccc3)cn12,–,–,–,–,–
COc1ccc(-c2cnnc(N/N=C/c3ccc(O)c(O)c3)n2)cc1,–,–,–,–,–
CC(C)[C@H](NC(=O)OC(C)(C)C)C(=O)NCC1CCC(C(=O)N[C@@H](Cc2ccccc2)C(=O)O)CC1 (stereo not given in full),-59,–,–,–,–
C/C(CC(=O)Nc1ccc(C)c(Cl)c1)=N\NC(=O)Cc1cnc(N)s1,–,61,–,–,–
C/C(=N\NC(=O)c1cc(-c2ccc(Cl)s2)[nH]n1)c1ccncc1,–,–,–,49.8,–
CS(=O)(=O)N1CCC(Oc2ccccc2C(=O)N2CCC[C@H]2CO)CC1,–,–,–,–,–
Cn1cc([N+](=O)[O-])c(C(=O)N2CCCCCC2)n1,–,–,–,–,–
c1ccc(N=Nc2ccc3cccccc2-3)cc1,–,75,–,–,–
N#CC1=C(N)NC(SCc2ccc(F)cc2)=C(C#N)C12CCCCC2,–,166,–,–,–
c1ccc(Cn2c(-c3ccco3)nc3nc4ccccc4nc32)cc1,–,90,–,–,–
Cc1cc(-c2nnc(CCC(=O)NCc3ccc(F)c(F)c3)o2)no1,–,–,–,–,4.3
O=C(Nc1ccc2c(c1)CCC2)Nc1ccccc1F,–,–,–,–,–
CCOC(=O)c1cc(C)sc1/N=C/C1=C(O)CCCC1=O,–,–,–,–,–
O=c1c2c3c(sc2ncn1/N=C/c1ccc([N+](=O)[O-])o1)CCCC3,–,266,–,–,–
NC(COCc1ccccc1)c1csc(NC(=O)Nc2cccc(C(F)(F)F)c2)n1 (stereo not given),·,·,–,·,·
N#C/C(=C\c1c(F)cccc1Cl)C(=O)NC1CC1,–,–,–,–,–
CC(=O)Nc1nc(CC(=O)c2ccccc2)cs1,–,–,–,58,–
C=CCn1c(O)c(N=NC(=O)CNC(=O)c2ccco2)c2ccccc21,–,–,–,–,–
CC1=NN(c2ccccc2)C(=O)/C1=C\c1cc(C)n(C)c1C,–,–,–,54,–
O=C(CNC(=O)c1cccs1)OCC(=O)c1ccc([N+](=O)[O-])cc1,–,–,–,–,–
SMILES,HSF1 inhib,HSF1 activator,GAA850 FXN act,AHR activator,DAX1 inh
O=C(NNC(=O)c1cnccn1)c1ccc(Cl)cc1,–,–,–,–,5.8
Cc1[nH]nc(SCC(=O)NC(C)c2ccccc2)c1[N+](=O)[O-] (stereo not given),–,–,–,–,4.3
CCc1ccc2[nH]c(=O)c(CN(Cc3ccc4c(c3)OCO4)Cc3nnnn3C3CCCC3)cc2c1,–,?,–,62,–
CC(C)NC(=O)c1ccc(-n2c(=S)[nH]c3ccccc3c2=O)cc1,–,–,·,–,·
CCN(CC)CCN1C(=O)C(=O)/C(=C(/O)c2ccc(S(=O)(=O)N3CCOCC3)cc2)C1c1ccc(Cl)cc1 (stereo not given),–,–,–,–,–
O=C(O)CN1C(=O)C=CC1=O,·,·,–,·,4.7
CC(=O)Nc1cccc(OCCCNC(=O)c2ccc(C(C)(C)C)cc2)c1,–,–,–,47,·
Cc1cnc(NC(=O)Cc2ccc(C)c(C)c2)s1,–,–,–,–,–
Cc1c(O)cc2c(c1O)C(=O)CC(c1ccccc1)O2 (stereo not given),–,–,–,78.6,–
O=S(=O)(NCc1ccccc1)NCc1cccc(C(F)(F)F)c1,–,–,–,–,4.7
COC(=O)c1ccc(COC(=O)C(NC(=O)Cc2ccccc2)C(C)C)cc1 (stereo not given),·,·,–,·,–
CC(NC(=S)NC1CCC(C(C)(C)C)CC1)c1ccccc1 (stereo not given),–,–,–,·,–
COc1ccc(-c2coc3cc(OC)cc(O)c3c2=O)cc1,–,56,–,–,5.0
COc1ccccc1NC(=O)NC1(C)CCS(=O)(=O)C1 (stereo not given),–,–,–,·,–
O=C1c2cccc3cccc(c23)C(=O)N1c1ccccc1Cl,–,?,–,–,–
Cn1ccnc1SCC(=O)Nc1sccc1C#N,–,–,–,51,–
O=C(Cn1nnc2ccccc21)c1cccc([N+](=O)[O-])c1,–,–,–,–,–
COc1ccc(-c2nc3c(-c4ccc(F)cc4)cnn3cc2C)cc1F,–,–,–,–,–
CC(C)(C)OC(=O)N[C@@H](Cc1ccccc1)c1nnc(SCC(=O)O)o1,–,–,–,–,–
CCCOc1ccc(OCCSc2nnc(N)s2)cc1,–,125,–,–,–
COc1cc(C#N)ccc1OC(=O)C1CCN(C(=O)c2ccc(F)cc2)CC1,–,–,–,–,–
COc1ccc(CC(=O)NNC(=O)COc2ccc(Cl)cc2C)cc1S(=O)(=O)N1CCOCC1,·,·,–,–,–
CCn1cnc2cc(NCc3ccc(C)cc3)ccc21,–,–,–,–,–
O=C(Nc1ccc(Cl)cc1)C1C2CCCCC21 (stereo not given),–,79,–,–,–
COCc1cc(C)nc(Nc2ccccc2OC)c1C#N,–,–,–,52,–
SMILES,HSF1 inhib,HSF1 activator,GAA850 FXN act,AHR activator,DAX1 inh
C/C(NC(=O)c1ccccc1F)=C1\C(=O)C[C@@H]2[C@H]1C2(C)C,–,51,–,–,–
CCN(CC)CCNC(=O)C(=O)NCC1OCCN1S(=O)(=O)c1cccs1 (stereo not given),–,–,–,–,–
Cc1nn(-c2ccccc2)c(N)c1C(c1ccccc1)c1c(C)nn(-c2ccccc2)c1N,–,78.8,–,–,–
Nc1ncnc2c1ncn2[C@@H]1O[C@H](CNC(=O)[C@@H](N)C2CCCCC2)[C@@H](O)[C@H]1O,·,·,–,·,–
O=C(CSc1nnc2ccccn12)Nc1ccc2c(c1)OCO2,–,–,–,–,–
O=C(N/N=C/c1cn(-c2ccccc2)nc1-c1cccnc1)c1cccnc1,–,–,–,–,–
CCc1ccc(C(O)(CNCc2ccccc2)c2ccccc2)cc1 (stereo not given),–,–,–,·,–
NC(=S)N/N=C\c1c(OCc2ccccc2Cl)ccc2ccccc12,·,·,–,70,–
CCn1c(O)c(C=C2N=c3ccccc3=N2)sc1=S,–,–,–,–,–
CCC1SC(CC)C(=O)N(CC(=O)Nc2ccc3c(c2)OCO3)C1=O (stereo not given),–,53,–,–,–
COc1ccc(C)cc1-n1nnnc1SC(C)C(=O)NC1CCCC1 (stereo not given),·,·,–,–,–

# Assay outcomes (PubChem BioAssay)
